# Bioassay records as filed in PubChem BioAssay.
# Only a selection was taken, and hits are over-represented in it overall.
# IDE exosite FP = exo-site inhibitors of human insulin-degrading enzyme; P14735; 17,000 compounds, 6.3% hits; purified IDE, FL-6b probe fluorescence polarization; stronger effect = lower value; z-score at 20 µM;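 active = z-score of -3 or lower, meaning strong loss of probe binding signal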;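 note: His-tagged human IDE residues 42-1019 made in E. coli with 30 nM FL-6b probe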
# Target sequence (P14735 42-1019 limits assumed): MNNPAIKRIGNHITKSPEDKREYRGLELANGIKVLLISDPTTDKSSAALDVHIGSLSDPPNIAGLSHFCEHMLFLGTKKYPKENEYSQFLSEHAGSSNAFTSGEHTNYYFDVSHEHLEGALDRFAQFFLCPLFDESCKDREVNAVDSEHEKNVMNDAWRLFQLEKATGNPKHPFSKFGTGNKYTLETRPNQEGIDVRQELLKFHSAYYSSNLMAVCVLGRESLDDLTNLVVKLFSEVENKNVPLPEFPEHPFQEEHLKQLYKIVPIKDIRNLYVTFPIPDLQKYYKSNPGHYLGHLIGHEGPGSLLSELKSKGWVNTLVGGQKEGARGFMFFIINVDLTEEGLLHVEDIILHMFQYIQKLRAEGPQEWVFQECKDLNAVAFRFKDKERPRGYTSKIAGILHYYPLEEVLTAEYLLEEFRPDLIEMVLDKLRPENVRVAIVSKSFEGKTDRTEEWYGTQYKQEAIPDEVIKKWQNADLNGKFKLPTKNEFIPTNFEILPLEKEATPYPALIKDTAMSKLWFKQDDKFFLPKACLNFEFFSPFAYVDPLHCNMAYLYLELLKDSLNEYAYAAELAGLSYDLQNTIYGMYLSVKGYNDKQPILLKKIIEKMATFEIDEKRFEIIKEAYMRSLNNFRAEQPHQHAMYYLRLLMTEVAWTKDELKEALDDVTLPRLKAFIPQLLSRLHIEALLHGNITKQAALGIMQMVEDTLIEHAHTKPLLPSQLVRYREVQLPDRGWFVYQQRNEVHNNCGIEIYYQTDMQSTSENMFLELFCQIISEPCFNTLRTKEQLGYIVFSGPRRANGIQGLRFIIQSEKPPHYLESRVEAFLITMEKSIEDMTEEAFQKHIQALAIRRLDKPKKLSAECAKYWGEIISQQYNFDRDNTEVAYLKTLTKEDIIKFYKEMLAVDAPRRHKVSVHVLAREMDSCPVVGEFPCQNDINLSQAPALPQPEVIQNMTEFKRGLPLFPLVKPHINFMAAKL
# Active calls of the source: *; ! = a repeat was not active.
SMILES,IDE exosite FP
C[C@@H]1CN([C@@H](C)CO)C(=O)c2ccccc2-c2ccccc2CO[C@H]1CN(C)C(=O)[C@H](Cc1ccccc1)N(C)C,-1.1
CN(C)C(=O)C[C@@H]1CC[C@@H]2[C@H](COC[C@H](O)CN2S(=O)(=O)c2ccccc2Cl)O1,1.4
CO[C@@H](C(=O)N(C)C[C@@H]1OCc2ccccc2-c2ccccc2C(=O)N([C@@H](C)CO)C[C@@H]1C)c1ccccc1,-0.27
CCCNC(=O)N1[C@@H]2CNC[C@H]1C2c1ccc(/C=C/c2ccccc2)cc1 (some centres not stated),-7.5*
CCCNC(=O)N1CC(=O)N2[C@H](CO)[C@H](c3ccc(-c4ccc(C)cc4)cc3)[C@@H]2C1,-1.4
O=C(Nc1ccccc1)N1CC(=O)N2[C@@H](CO)[C@H](c3ccc(-c4ccc(F)cc4)cc3)[C@@H]2C1,1.1
O=C(C1CCC1)N1CC(=O)N2[C@H](CO)[C@H](c3ccc(C#Cc4cccc(F)c4)cc3)[C@@H]2C1,-2.8
CN(C)C(=O)C[C@@H]1CC[C@H]2[C@@H](COC[C@@H](O)CN2C(=O)C2CCOCC2)O1,-0.24
O=C1CN(S(=O)(=O)c2ccccc2)C[C@@H]2[C@H](c3ccc(C#Cc4ccccc4)cc3)[C@H](CO)N12,-5.2*
N#C[C@H]1[C@H](c2ccc(-c3ccccc3F)cc2)[C@H](CO)N1C(=O)C1CCC1,-3.1*
CC(C)NC(=O)N1[C@H](CO)[C@@H](c2ccccc2)[C@H]1CN(C)C(=O)c1cccnc1,-0.46
COc1ccc2c3c([nH]c2c1)[C@H](CO)N(S(C)(=O)=O)CC31CN(C(=O)Cc2cccnc2)C1,0.26
O=C(CC1CC1)N1CC(=O)N2[C@H](CO)[C@@H](c3ccc(-c4cccnc4)cc3)[C@@H]2C1,-1.3
CC(C)[C@H]1C/C=C\CCNC(=O)[C@@H](C)CC(=O)N1,-0.95
CCS(=O)(=O)NCC[C@H]1CC[C@H](NC(=O)Nc2cc(Cl)cc(Cl)c2)[C@@H](CO)O1,-0.021
CCC(=O)N1CC(=O)N2[C@H](CO)[C@H](c3ccc(-c4ccccc4F)cc3)[C@@H]2C1,-2.1
COc1ccc(C(=O)Nc2ccc3c(c2)C(=O)N(C)[C@@H]2CC[C@@H](CC(=O)NCC4CC4)O[C@H]2CO3)cc1,-0.53
CCC(=O)N1CCCCN2[C@H](C1)[C@H](c1ccc(C#Cc3ccccc3F)cc1)[C@@H]2CO,-4.6*
COc1ccc2c3c(n(C)c2c1)[C@@H](CO)N(C)CC31CN(C(=O)Nc2c(C)noc2C)C1,0.18
N#Cc1ccc(-c2ccc([C@@H]3[C@H]4CN(C(=O)Cc5ccccc5)CC(=O)N4[C@H]3CO)cc2)cc1,1
CCC(=O)N1CCCCN2[C@H](C1)[C@@H](c1ccc(-c3cccc(C(=O)N(C)C)c3)cc1)[C@@H]2CO,2
O=C(CN1CCOCC1)N1CC(=O)N2[C@H](CO)[C@@H](c3ccc(-c4cccc(F)c4)cc3)[C@@H]2C1,-1.9
Cc1ccc(-c2ccccc2[C@H]2[C@@H](C#N)N(C(=O)Cc3cccnc3)[C@@H]2CO)cc1,1.3
CO[C@@H]1CN(C)C(=O)c2ccc(NC(C)=O)cc2OC[C@H](C)N(C(=O)c2cnccn2)C[C@H]1C,0.59
N#C[C@H]1[C@H](c2ccc(-c3cncnc3)cc2)[C@@H](CO)N1C(=O)C1CCOCC1,0.76
SMILES,IDE exosite FP
O=C(c1cnccn1)N1CC(=O)N2[C@H](C1)[C@H](c1ccc(-c3ccc(F)cc3)cc1)[C@@H]2CO,5.7
OC[C@H]1[C@@H](c2ccc(-c3cccc(F)c3)cc2)[C@H]2CN(Cc3cncnc3)CCCCN21,1.4
N#Cc1ccc(-c2ccc(C3[C@@H]4CN(C(=O)Cc5ccccc5)C[C@H]3N4)cc2)cc1 (some centres not stated),1.5
N#C[C@H]1[C@H](c2ccc(C3=CCCC3)cc2)[C@@H](CO)N1C(=O)C1CCOCC1,1.6
COc1ccc(NC(=O)N(C)C[C@@H]2OCCCC[C@@H](C)Oc3ccc(NC(=O)c4ccncc4)cc3C(=O)N([C@H](C)CO)C[C@@H]2C)cc1,0.19
O=C(CN1CCOCC1)N1CC(=O)N2[C@H](CO)[C@@H](c3ccc(-c4cccc(F)c4)cc3)[C@H]2C1,1.2
COc1cccc(-c2ccc([C@@H]3[C@H](CO)N4C(=O)CN(C(=O)CN5CCOCC5)C[C@@H]34)cc2)c1,-6.3*
COCC(=O)N1CCCCN2[C@H](CO)[C@H](c3ccc(-c4ccccc4)cc3)[C@H]2C1,-0.28
N#Cc1ccc(-c2ccc(C3[C@@H]4CN(C(=O)c5ccncc5)C[C@H]3N4)cc2)cc1 (some centres not stated),-0.56
COc1ccc2c3c(n(C)c2c1)[C@H](CO)N(C(=O)c1ccncc1)CC31CN(C(C)=O)C1,0.63
N#C[C@@H]1[C@@H](c2ccc(C#Cc3ccccc3F)cc2)[C@@H](CO)N1C(=O)C1CCCCC1,2.9
C/C=C/c1ccc([C@H]2[C@@H](C#N)N(C(=O)Cc3ccccn3)[C@@H]2CO)cc1,2.2
Cc1ccc(S(=O)(=O)Nc2ccc3c(c2)CC(=O)N([C@@H](C)CO)C[C@@H](C)[C@H](CN(C)S(=O)(=O)c2ccccc2)O3)cc1,0.39
COc1ccc2c3c(n(C)c2c1)[C@H](CO)N(C(=O)c1ccc(F)cc1)CC31CN(CC2CCOCC2)C1,0.23
CS(=O)(=O)N1CC(=O)N2[C@H](CO)[C@@H](c3ccc(Br)cc3)[C@@H]2C1,0.83
COCC#Cc1ccc([C@H]2[C@H](CO)N3CCCCN(C(=O)COC)C[C@@H]23)cc1,3.5
CC(C)(O)C#Cc1ccc([C@H]2[C@@H](CO)N3CCCCN(C(=O)c4cccc(F)c4)C[C@@H]23)cc1,1.2
C[C@@H]1CN([C@H](C)CO)C(=O)c2cc(N(C)C)ccc2O[C@@H]1CN(C)Cc1ccc(Oc2ccccc2)cc1,-2.3
COc1ccccc1C#Cc1ccc([C@H]2[C@@H](C#N)N(C(=O)C3CCC3)[C@@H]2CO)cc1,-7.8*
COc1ccc(NC(=O)N(C)C[C@@H]2OCc3ccccc3-c3ccccc3C(=O)N([C@@H](C)CO)C[C@H]2C)c(OC)c1,-0.3
Cc1cccc(-c2ccc([C@@H]3[C@H]4CN(C(=O)CN5CCOCC5)CC(=O)N4[C@H]3CO)cc2)c1,-15*
O=C(C[C@H]1CC[C@H]2[C@@H](COC[C@H](O)CN2C(=O)Nc2ccccc2)O1)NCc1ccccc1F,0.83
O=C(NC[C@H]1N[C@H](CO)[C@@H]1c1ccc(-c2ccccc2)cc1)C1CCC1,-3.5*
COc1ccccc1-c1ccc([C@@H]2[C@H](C#N)N(C(=O)C3CC3)[C@H]2CO)cc1,-5.9*
CC(C)c1cccc(NC(=O)C[C@H]2CC[C@H]3[C@@H](COc4ccc(NC(=O)c5cnccn5)cc4C(=O)N3C)O2)c1,-0.24
SMILES,IDE exosite FP
Cc1cccc(-c2ccc([C@@H]3[C@@H](CO)N4CCCCN(S(=O)(=O)c5ccccc5C)C[C@H]34)cc2)c1,2.1
CN1CCCCN2[C@H](C1)[C@H](c1ccc(-c3cccnc3)cc1)[C@@H]2CO,-1.2
OC[C@@H]1[C@@H](c2ccc(C#CC3CCCC3)cc2)[C@@H]2CN(CCC(F)(F)F)CCCCN12,2.9
O=C(N[C@H]1CC[C@@H](CC(=O)N2CCOCC2)O[C@@H]1CO)c1cccc(F)c1,0.72
O=C(Nc1ccccc1Cl)N1[C@@H]2CNC[C@H]1C2c1ccc(-c2ccccc2)cc1 (some centres not stated),1.2
CNC[C@H]1OCCCC[C@@H](C)Oc2ccc(NC(=O)Nc3ccc(OC)cc3)cc2C(=O)N([C@@H](C)CO)C[C@@H]1C,1.7
CC(=O)N1[C@H](C(=O)NCc2ccccc2Cl)[C@@H](CO)[C@@H]2Cn3c(ccc(-c4cncnc4)c3=O)[C@@H]21,0.0021
